# Screens from PubChem.
# Shiga inhibitor – inhibitors of Shiga toxin in Vero cells | 290,000 compounds, 9.2% hits | Vero cells, Shiga toxin protein synthesis inhibition reporter | inhibition, % at 38.7 µM; in the data active = inhibition mostly above about 28%, no sharp cut-off; inactive = mostly below about 43%; also: 0% is about no effect
# AMA1 RON2 block – inhibitors of Plasmodium falciparum AMA1-RON2 interaction | AlphaScreen AMA1-biotinylated RON2 peptide binding | Potency, µM (top dose mostly 58.2 µM), inactives show top-dose activity change, negative = inhibition, hits mostly inhibitors | 360,000 compounds, 0.2% hits | AID 720542;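 also: potency is read from the fitted curve at half-maximal effect; 0% = vehicle wells and -100% = peptide control; nearly all actives have a fitted effect of over 45% in size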
#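 AMA1 (3D7) with his tag at 25 nM final met compounds first, then biotinylated RON2 peptide at 25 nM; detection used donor plus acceptor beads, 10 µg/mL apiece, read by AlphaScreen after 30 min at room temperature.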
# CHX counter – counter-screen hit for Shiga toxin inhibitors, cycloheximide. cell reporter, cycloheximide protein synthesis inhibition counterscreen. 300,000 compounds, 12% hits. AID 2314. max response, %; in the data active = max response mostly above about 13%, no sharp cut-off; inactive = mostly below about 14%; also: read at 38.3 µM for the half of the compounds with a filed dose; 0% is about no effect
# SARS PLP yeast – SARS-CoV PLP inhibition in yeast. 330,000 compounds, 0.19% hits. S. cerevisiae expressing SARS-CoV PLpro, growth rescue. AID 485353. Potency, µM (highest dose often 32.9 µM), for the others: top-dose activity, positive = growth rescue, usual class: activators; calls by dose curve; also: potency is read from the fitted curve at half-maximal effect; 0% is about no effect; nearly all actives have a fitted effect of over 55% in size
# Pf growth 96h – P. falciparum growth inhibition at 96 hour, primary screen for plastid delayed-death inhibitors; 320,000 compounds, 6.9% hits; P. falciparum luciferase reporter growth, 96 h; AID 504834; Potency, µM (highest dose often 28.7 µM), inactives show at the top dose activity change, negative = inhibition, usual class: inhibitors; also: potency is read from the fitted curve at half-maximal effect; % is scaled to controls: 0 for no effect and ±100 for the full control effect
#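 Compounds incubated with erythrocytes infected by luciferase-expressing P. falciparum (2% hematocrit, 0.05% parasitemia final) for 96 hours, 37 C in 5% CO2. Growth inhibition scored as decreased luciferase luminescence.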
# Pf growth 48h – inhibits P. falciparum growth in the first generation, 48 h; AID 504832; P. falciparum luciferase growth in erythrocytes, 48 h; 310,000 compounds, 5.9% hits; Potency, µM (doses to about 28.7 µM), without a hit: top-dose activity change, negative = inhibition, most hits filed as inhibitors; also: potency is read from the fitted curve at half-maximal effect; % is scaled to controls: 0 for no effect and ±100 for the full control effect
#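 First compound was added to culture medium, then infected red cells at 0.1% parasitemia and 2% hematocrit (final). After incubation at 37 C under 5% CO2, luciferase detection reagent was dispensed and light output recorded.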
# Numbers without * were called inactive; ? = inconclusive; . = no result shown. Shown are actives, neighbours in structure and some others; about 19% of the full set was active somewhere. Unless noted, calls follow the shape of the dose curve; as a rule, active = well fitted curve in the direction sought with a large enough effect; inconclusive = small, poorly fitted or top-dose-only effect, or another doubt; inactive = no such curve, though single readings can be large; an effect the other way counts as inactive or inconclusive.
SMILES,Shiga inhibitor,AMA1 RON2 block,CHX counter,SARS PLP yeast,Pf growth 96h,Pf growth 48h
N#CC1=C(N)Oc2c(c(=O)sc3ccccc23)C1c1ccncc1 (stereo not drawn),7,-9%,20*,-3%,-9%,8%
CCC(C(=O)N1CCN(c2ncccn2)CC1)c1ccccc1 (stereo not drawn),15,0%,26*,-4%,0%,117%
COc1ccc2nc(NC(=O)CCc3cc(OC)c(OC)c(OC)c3)sc2c1,-16,-8%,8,2%,9.3µM*,?
CC1CCC(=C(C#N)c2nc(-c3cc4ccccc4oc3=O)cs2)CC1 (stereo not drawn),30*,-7%,23*,-3%,0%,?
COc1cc(NC(=O)c2cc(C(C)C)on2)cc(OC)c1OC,-4,20%,-2,-7%,?,.
O=c1oc2ccccc2cc1-c1nc(-c2cccs2)cs1,37,16%,14*,-10%,36%,.
O=C(CCCn1c(=O)oc2ccccc21)Nc1ccccc1,.,-4%,.,5%,-5%,-23%
Cc1cc(N/N=C/c2ccccc2F)nc(NCc2ccccc2)n1,74,?,4,-1%,?,?
Cc1nn2c(N3CCN(c4ccccn4)CC3)cc(C(C)C)nc2c1-c1ccccc1,20,-2%,-2,-9%,?,3.3µM*
COc1cc(C(C)=O)ccc1OCC(=O)Nc1ccc(C)c(S(=O)(=O)N2CCCCCC2)c1,.,-1%,.,4%,?,?
O=C1NC(=Nc2cccc(Cl)c2)SC1Cc1cccc(Cl)c1Cl (stereo not drawn),-6,6%,-7,0%,10µM*,-10%
Cc1csc2nc(CCNS(=O)(=O)c3cccs3)cn12,32,-3%,18*,0%,85%,.
O=C(Cc1ccccc1)Nc1ccc(NC(=O)c2ccco2)nc1,105*,32%,44*,3%,2%,164%
COc1cc(NC(=O)CSc2ccc3c(c2)OCCO3)cc(OC)c1OC,-22,-5%,8,-7%,24%,-6%
Brc1ccccc1-n1nnc(-c2nccs2)n1,77*,1%,49*,-3%,78%,281%
CC[C@@]1(O)C(=O)OCc2c1cc1n(c2=O)Cc2cc3c([N+](=O)[O-])cccc3nc2-1,.,.,.,.,?,8.5µM*
CCN(Cc1ccccc1)C(=O)COC(=O)c1cc(=O)[nH]c2ccccc12,-5,-10%,2,1%,90%,10%
CC(C)CC(N)c1csc(Nc2ccc(C(=O)NCCO)cc2)n1 (stereo not drawn),.,51%,.,.,.,.
CCOC(=O)C1=C(C)NC(C)=C(C(=O)OCC)C1c1ccc([N+](=O)[O-])s1,-2,-8%,1,-1%,13µM*,?
O=C(Nc1ccc(NC(=O)c2ccco2)nc1)c1ccccn1,20,?,28*,-30%,?,229%
CSc1ccccc1OCc1cc(C(=O)N2CCN(C)C(c3ccccc3)C2)no1 (stereo not drawn),.,13%,.,.,.,.
CCN(CC(=O)Nc1c(F)cccc1F)C(=O)C1CCN(c2ncnc3sc(C)c(C)c23)CC1,.,-6%,.,1%,?,10µM*
CC(C)NC(=S)N/N=C/C1=CCC2CC1C2(C)C (stereo not drawn),-16,22%,-7,-32%,?,13µM*
Nc1ncc(Br)cc1S(=O)(=O)NCCC(=O)N1CCN(c2ccccc2)CC1,-9,5%,-6,3%,34%,6.6µM*
CC(C)c1ccc2oc(=O)cc(CN3CCN(c4ccccc4)CC3)c2c1,21,-9%,-4,-2%,?,13µM*
SMILES,Shiga inhibitor,AMA1 RON2 block,CHX counter,SARS PLP yeast,Pf growth 96h,Pf growth 48h
CN(c1ccccc1)c1nc(N2CCCC2)nc(-n2ccnc2)n1,-23,-18%,-3,-30%,?,5.2µM*
COC(=O)c1ccc(COc2ccc(/C=N/NC(N)=S)cc2)o1,-3,50%,-1,9%,?,?
O=C(Cc1ccccc1)Nc1nc2ccccc2s1,49*,4%,26*,-4%,-20%,168%
O=C(c1cc(-c2ccc(Cl)c(Cl)c2)on1)N1CCOCC1,45*,26%,17*,-2%,?,213%
COc1ccc(CC(=O)OCC(=O)NC2CCCCC2)cc1OC,.,3%,.,1%,.,.
CCOC(=O)c1[nH]c(C)c(CC(C)C)c1C,28,27%,20*,-1%,-30%,7%
NC(=O)CN1CCN(S(=O)(=O)c2ccc(Br)cc2)CC1,-1,0%,6,-2%,-1%,?
CCOC(=O)C1=C(C)N(c2ccccc2)C(=O)NC1c1cccc([N+](=O)[O-])c1 (stereo not drawn),-12,-23%,-3,10%,?,?
COc1ccc(OCCCC(=O)N2CCCc3ccccc32)cc1,-7,1%,6,-8%,.,-7%
CCOC(=O)C1=C(C)N(C)C(=O)NC1c1cccc([N+](=O)[O-])c1 (stereo not drawn),.,-2%,.,.,.,.
Cc1cc(C)nc(NCc2ccc(Cl)cc2)n1,-18,-11%,-1,1%,0%,?
O=C(CSc1nccn1Cc1ccccc1)NC1CCCC1,18,-2%,25*,13µM*,10%,0%
O=C(Nc1ccccc1-c1nnc(SCc2ccccc2Cl)o1)c1ccccc1,-26,-3%,-3,-3%,59%,?
COc1cccc(C(=O)NC(=S)Nc2nnn(C)n2)c1,21,25%,18,-12%,20%,6%
Cc1ccc(CNC(=O)c2ccc(N3CCC4(CC3)CC(c3cccc(Br)c3)=NO4)c(N)c2)cc1,.,-19%,.,-6%,?,?
Cc1ccc(C)c(NC(=O)NCc2ccccn2)c1,-16,25%,-1,3%,?,-23%
CC1CCN(CCc2nc3cc(NC(=O)COc4ccc(Cl)cc4)ccc3n2C)CC1,11,19%,-8,-8%,3.3µM*,?
CCC(C)NC(=O)c1ccc([N+](=O)[O-])c(Cl)c1 (stereo not drawn),11,19%,-3,-15%,?,-21%
S=C(NCc1cccnc1)NCc1cccnc1,2,10%,-10,1%,10µM*,-7%
CCOC(=O)c1[nH]c(C(=O)O)c(CCC(=O)OC)c1C,-5,-2%,1,-1%,12µM*,1%
CCCNC(=O)C1(C)CCCN(C(=O)c2ccccc2F)C1 (stereo not drawn),.,0%,.,.,.,.
CCCOP(=O)(c1ccc(N(C)C)cc1)C(O)c1ccc(Br)cc1 (stereo not drawn),-6,-16%,-2,0%,?,-23%
